Nine molecules from PubChem BioAssay (Tox21) can be followed below.

Values joined by “and” are separate entries in the source; they are usually repeats but may differ in a detail not shown here. Equal values may be shown once. Results filed as inconclusive are left out. A structure can be active in one record and inactive in another. Active and inactive are the calls of the source. Unless noted, the call rests on the fitted dose curve; in most records, active means well fitted curve in the direction sought with a large enough effect in the repeat runs; inconclusive means weak or mixed curves; inactive means no such curve, though single readings can be large; an effect the other way counts as inactive or inconclusive.

Assay [1] in a line: qHTS assay to identify small molecule agonists of the peroxisome proliferator-activated receptor delta (PPARd) signaling pathway - cell viability counter screen (AID 743211). Further: nearly all actives have a fitted effect of over 55% in size. Further: potency means the concentration at half of the fitted maximal effect. The method, boiled down: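 In the same wells used for beta-lactamase reporter measurement, cytotoxicity is scored by CellTiter-Glo. HEK293H PPARd-bla cells receive compound for 17 h at 37C following a 5 h settling period.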
In general terms: In qHTS, concentration-response curves come from the screen itself.

Assay [2] in a line: qHTS assay to identify small molecule antagonists of the peroxisome proliferator-activated receptor delta (PPARd) signaling pathway - cell viability counter screen (AID 743213). Further: nearly all actives have a fitted effect of over 50% in size. Further: potency means the concentration at half of the fitted maximal effect. The method, boiled down: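 Cytotoxicity counter screen: CellTiter-Glo luminescence read 30 min after addition, in the same wells as the reporter assay. There, PPARd UAS-bla HEK293H cells (3000/well) were treated 17 h at 37 C with compound and 300 nM L165041.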

The nature of assay [3]: qHTS assay to identify small molecule antagonists of the farnesoid-X-receptor (FXR) signaling pathway - cell viability counter screen (AID 743221; active means well fitted cell-killing curve with a large enough effect in the repeat runs, not every such curve was filed as active; further: nearly all actives have a fitted effect of over 50% in size; further: potency means the concentration at half of the fitted maximal effect). The method in brief:
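Here viability was scored by luminescence after CellTiter-Glo addition to wells already read for beta-lactamase. Prior treatment: compound plus CDCA (50 uM final), 16 h, 37 C, HEK 293T FXR-bla cells.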

Assay [4] has as its target Vitamin D3 receptor (Homo sapiens) (UniProt P11473). The assay is described as follows: qHTS assay to identify small molecule agonists of the vitamin D receptor (VDR) signaling pathway (AID 743222; calls by dose curve). The method in brief:
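Agonist mode, beta-lactamase reporter: fluorescence from LiveBLAzer B/G FRET substrate (2 h, room temperature) read after 16 h compound treatment at 37 C of VDR-bla cells, which were pre-incubated 4 h after seeding.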

The target is the same in assay [5]. The assay is described as follows: qHTS assay to identify small molecule antagonists of the vitamin D receptor (VDR) signaling pathway (AID 743223; active means well fitted inhibition curve with a large enough effect in the signal ratio in the repeat runs, not every such curve was filed as active; the % refers to the signal ratio; further: potency means the concentration at half of the fitted maximal effect). The method, boiled down:
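Inhibition of agonist-driven VDR signalling is scored in VDR-bla cells: 3 nM final 1alpha,25-dihydroxyvitamin D3 plus compound, 16 h at 37C, then beta-lactamase detection by FRET substrate fluorescence after 2 h.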

Assay [6] is described as follows: qHTS assay to identify small molecule agonists of the vitamin D receptor (VDR) signaling pathway - cell viability counter screen (AID 743224). Further: nearly all actives have a fitted effect of over 50% in size. Further: potency means the concentration at half of the fitted maximal effect. The method in brief: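 Counter screen run in the same wells as the VDR-bla reporter assay: CellTiter-Glo luminescence, 30 min at room temperature, after 16 h compound treatment at 37C of cells pre-plated for 4 h.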
A short description of assay [7]: qHTS assay to identify small molecule antagonists of the vitamin D receptor (VDR) signaling pathway - cell viability counter screen (AID 743225). Further: nearly all actives have a fitted effect of over 50% in size. Further: potency means the concentration at half of the fitted maximal effect. The method, boiled down: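 Compounds were pinned onto VDR-bla HEK 293T cells together with 1-alpha,25-dihydroxyvitamin D3 at 3 nM final. After 16 h at 37C and 5% CO2 plus the reporter readout, cell viability was measured by CellTiter-Glo luminescence (30 min, room temperature).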

A short description of assay [8]: qHTS assay to identify small molecule agonists of the NFkB signaling pathway - cell viability counter screen (AID 1159515; calls by dose curve; further: nearly all actives have a fitted effect of over 55% in size; further: potency means the concentration at half of the fitted maximal effect). The method, boiled down:
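Read by CellTiter-Glo luminescence (30 min, room temperature) in the wells also used for the beta-lactamase FRET read. ME-180 NFkB-bla cells at 2,000 per well were plated overnight, then exposed to compound for 5 hr at 37 C.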

A short description of assay [9]: qHTS assay to identify small molecule agonists of the endoplasmic reticulum stress response signaling pathway (AID 1159516; active means well fitted activation curve with a large enough effect in the signal ratio in the repeat runs, not every such curve was filed as active; the % refers to the signal ratio). The method in brief:
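Ratiometric FRET readout (405 nm excitation; 460 and 530 nm emission) of a beta-lactamase gene driven by the ER stress response element, after 2 hr substrate loading. HeLa ESRE-bla cells were seeded overnight and treated with compounds for only 5 hr at 37 C.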

Assay [10] can be described thus: qHTS assay to identify small molecule antagonists of the retinoid-related orphan receptor gamma (ROR-gamma) signaling pathway - cell viability counter screen (AID 1159520). Further: nearly all actives have a fitted effect of over 50% in size. Further: potency means the concentration at half of the fitted maximal effect. The method in brief:
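Tet-on ROR gamma CHO cells (1,000/well) were plated 4 hr, given compounds in DMSO for 2 hr at 37 C, then induced with 1 uM final doxycycline for 16 hr. Viability was read as ATP by CellTiter-Glo luminescence after 30 min.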

The target of assay [11] is Nuclear receptor ROR-gamma (Homo sapiens) (UniProt P51449). In words: qHTS assay to identify small molecule antagonists of the retinoid-related orphan receptor gamma (ROR-gamma) signaling pathway (AID 1159521; further: nearly all actives have a fitted effect of over 50% in size; further: potency means the concentration at half of the fitted maximal effect). The method, boiled down:
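Test compounds were applied to Tet-on RORγ CHO cells 2 h ahead of doxycycline hyclate (1 uM final). Luciferase reporter activity was quantified by luminescence after 16 h at 37 C and 5% CO2.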

The nature of assay [12]: qHTS assay to identify small molecule agonists of the AP-1 signaling pathway (AID 1159526; calls by dose curve).
The target in assay [13] is Retinoic acid receptor RXR-alpha (Homo sapiens) (UniProt P19793). The assay is described as follows: qHTS assay to identify small molecule agonists of the RXR signaling pathway (AID 1159527; calls by dose curve; further: nearly all actives have a fitted effect of over 35% in size; further: potency means the concentration at half of the fitted maximal effect). The method, boiled down: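 Using 9-cis retinoic acid as the reference agonist, chemicals were tested in HEK 293T cells […] for 16 hr; substrate loading lasted 2 hr at room temperature.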
Chain of Retinoic acid receptor RXR-alpha (Homo sapiens) (P19793 whole entry, looked up): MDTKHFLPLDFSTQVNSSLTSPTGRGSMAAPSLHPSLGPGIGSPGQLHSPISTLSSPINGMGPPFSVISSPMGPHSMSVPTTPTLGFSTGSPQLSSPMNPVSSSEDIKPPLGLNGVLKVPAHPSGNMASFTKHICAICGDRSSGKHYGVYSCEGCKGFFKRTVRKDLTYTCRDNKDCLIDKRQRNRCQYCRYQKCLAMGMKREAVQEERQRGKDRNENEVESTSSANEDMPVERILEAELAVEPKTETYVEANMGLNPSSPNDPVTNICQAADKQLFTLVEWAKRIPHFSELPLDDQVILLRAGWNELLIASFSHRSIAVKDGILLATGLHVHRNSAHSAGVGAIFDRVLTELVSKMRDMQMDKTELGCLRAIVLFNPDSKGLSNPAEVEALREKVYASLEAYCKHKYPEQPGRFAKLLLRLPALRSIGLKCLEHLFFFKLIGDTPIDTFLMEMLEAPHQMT

Assay [14] in a line: qHTS assay to identify small molecule agonists of the farnesoid-X-receptor (FXR) signaling pathway - cell viability counter screen (AID 743218). Further: nearly all actives have a fitted effect of over 45% in size. Further: potency means the concentration at half of the fitted maximal effect. The method, boiled down:
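Viability counter screen in the same wells: CellTiter-Glo luminescence, 30 min room-temperature incubation, measured after the beta-lactamase read. Cells were GeneBLAzer FXR-UAS-bla HEK 293T, compound-treated 16 h at 37C.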

The nature of assay [15]: qHTS assay to identify small molecule agonists of the AP-1 signaling pathway - cell viability counter screen (AID 1159525; calls by dose curve; further: nearly all actives have a fitted effect of over 55% in size; further: potency means the concentration at half of the fitted maximal effect). The method in brief:
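Each titration point was normalised to DMSO and tetra n-octyl ammonium bromide controls. The read was Cell Titer Glo luminescence after 30 min at RT, following 5 h compound exposure of ME-180 AP-1-bla cells at 37 °C.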

Assay [16] concerns the target Peroxisome proliferator-activated receptor delta (Homo sapiens) (UniProt Q03181). The assay is described as follows: qHTS assay to identify small molecule agonists of the peroxisome proliferator-activated receptor delta (PPARd) signaling pathway (AID 743212; calls by dose curve;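 further: HEK293H cells with PPARd UAS beta-lactamase reporter GeneBLAzer system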). The method in brief:
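Beta-lactamase reporter read by fluorescence (LiveBLAzer B/G FRET, 2 h, room temperature). Test agents, in DMSO, incubated at 37 C with PPARd-bla HEK293H cells.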

Assay [17] shares this target. In words: qHTS assay to identify small molecule antagonists of the peroxisome proliferator-activated receptor delta (PPARd) signaling pathway (AID 743215; active means well fitted inhibition curve with a large enough effect in the signal ratio in the repeat runs, not every such curve was filed as active; the % refers to the signal ratio;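 further: cells stimulated with agonist L165041 at 300 nM final during compound exposure; series mostly up to about 62 µM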). The method in brief:
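Agonist L165041 (300 nM final) added with compound to PPARd-bla HEK293H UAS-bla reporter cells; 17 h incubation at 37 C. Read-out: LiveBLAzer FRET substrate, 2 h at room temperature, fluorescence intensity.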

The nature of assay [18]: qHTS assay to identify small molecule agonists of the endoplasmic reticulum stress response signaling pathway - cell viability counter screen (AID 1159517; calls by dose curve; further: nearly all actives have a fitted effect of over 50% in size; further: potency means the concentration at half of the fitted maximal effect). The method in brief: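 Cytotoxicity of test compounds toward ESRE-bla HeLa cells was assessed after 5 hr exposure. The luminescent CellTiter-Glo signal was measured 30 min after reagent addition.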
The target in assay [19] is Bile acid receptor (Homo sapiens) (UniProt Q96RI1). In words: qHTS assay to identify small molecule agonists of the farnesoid-X-receptor (FXR) signaling pathway (AID 743220; active means well fitted activation curve with a large enough effect in the signal ratio in the repeat runs, not every such curve was filed as active; the % refers to the signal ratio). The method, boiled down: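 FXR-UAS-bla HEK 293T cells carrying a UAS-driven beta-lactamase reporter were plated for 5 h at 37C/5% CO2, then exposed to DMSO-dissolved Tox21 10K compounds for 16 h at 37C. A LiveBLAzer B/G FRET substrate was loaded for 2 h at room temperature before fluorescence reading.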
Chain of Bile acid receptor (Homo sapiens) (Q96RI1 whole entry, looked up): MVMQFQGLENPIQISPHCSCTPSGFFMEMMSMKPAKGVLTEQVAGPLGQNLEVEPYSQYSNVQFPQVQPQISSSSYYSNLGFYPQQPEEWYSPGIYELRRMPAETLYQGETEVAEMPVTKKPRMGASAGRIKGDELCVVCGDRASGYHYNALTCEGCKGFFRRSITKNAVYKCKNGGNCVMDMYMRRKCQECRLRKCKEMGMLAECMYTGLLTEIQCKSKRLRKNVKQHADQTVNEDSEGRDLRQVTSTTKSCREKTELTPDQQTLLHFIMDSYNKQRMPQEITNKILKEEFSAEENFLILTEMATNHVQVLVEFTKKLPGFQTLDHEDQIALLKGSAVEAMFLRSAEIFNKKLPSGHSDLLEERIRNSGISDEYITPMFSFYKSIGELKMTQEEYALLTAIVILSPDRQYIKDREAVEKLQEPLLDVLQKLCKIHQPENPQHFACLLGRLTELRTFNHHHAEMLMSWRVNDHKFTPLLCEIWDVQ

Chain of Peroxisome proliferator-activated receptor delta (Homo sapiens) (Q03181 whole entry, looked up): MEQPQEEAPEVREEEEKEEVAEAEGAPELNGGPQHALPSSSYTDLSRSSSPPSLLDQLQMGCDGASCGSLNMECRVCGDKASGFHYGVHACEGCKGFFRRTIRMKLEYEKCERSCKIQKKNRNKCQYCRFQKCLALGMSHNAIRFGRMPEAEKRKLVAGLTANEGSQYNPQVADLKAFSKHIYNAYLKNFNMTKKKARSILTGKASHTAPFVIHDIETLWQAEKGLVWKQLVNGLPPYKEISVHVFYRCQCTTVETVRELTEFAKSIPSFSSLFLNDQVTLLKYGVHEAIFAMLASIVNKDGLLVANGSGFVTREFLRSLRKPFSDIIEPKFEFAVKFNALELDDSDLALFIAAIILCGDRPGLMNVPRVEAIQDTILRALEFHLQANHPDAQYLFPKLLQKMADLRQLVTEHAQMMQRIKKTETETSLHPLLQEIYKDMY
Chain of Vitamin D3 receptor (Homo sapiens) (P11473 whole entry, looked up): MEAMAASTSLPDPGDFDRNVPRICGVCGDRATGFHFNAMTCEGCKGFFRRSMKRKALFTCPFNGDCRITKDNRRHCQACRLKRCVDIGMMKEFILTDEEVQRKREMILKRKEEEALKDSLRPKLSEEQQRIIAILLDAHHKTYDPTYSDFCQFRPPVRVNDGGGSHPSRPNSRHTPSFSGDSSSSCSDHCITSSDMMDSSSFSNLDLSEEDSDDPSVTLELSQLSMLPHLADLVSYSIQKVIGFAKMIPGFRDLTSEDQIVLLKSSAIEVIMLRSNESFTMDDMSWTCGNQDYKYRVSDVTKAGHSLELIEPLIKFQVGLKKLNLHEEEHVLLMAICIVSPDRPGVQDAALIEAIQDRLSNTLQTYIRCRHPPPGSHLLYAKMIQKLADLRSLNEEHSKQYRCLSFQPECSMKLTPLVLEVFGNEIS

Consider `COc1cc(CC#N)cc(OC)c1OC`, for which the Potency entry in [1], in assay [2], in [3], in assay [5], in assay [6] and in [7] was “inactive” throughout. Also, the Potency entry in assay [8], in assay [9], in [10], in assay [11], in assay [12] and in [13] was “inactive” each time. Moreover, the result in assay [4] was inactive.
Consider `CCOC(=O)C1OC1(C)c1ccccc1` (stereo not given), for which the Potency entry in assay [1], in assay [2], in assay [14], in assay [3], in [6] and in [7] was “inactive” in each case. For the same molecule, the Potency entry in [8], in [9], in [10], in [11], in assay [15] and in assay [12] was “inactive” each time. Also, in assay [13], the Potency is 13.9 µM (active) and inactive.
With `CCOP(=S)(OCC)Oc1ccc(S(C)=O)cc1` (stereo not given), the Potency entry in assay [1], in assay [2], in [17], in [14], in [3] and in assay [5] was “inactive” in each case. Besides, the Potency entry in [6], in [8], in assay [9], in [10], in [11] and in [12] was “inactive” throughout. In addition, in assay [13], the Potency result is “inactive”. Moreover, the molecule was called inactive in assay [16] and in assay [4].
For `CCCCCCCCn1sccc1=O`, the Potency in [1] was 1.95 µM (active) and 2.04 µM (active); in assay [2] it was 1.38 µM (active) and 1.82 µM (active); in assay [14] it was 7.78 µM (active) and 5.13 µM (active); in [6], 873 nM (active) and 1.15 µM (active); in assay [8], 49.1 µM (active) and 3.63 µM (active); in assay [10], 24.4 µM (active) and 9.05 µM (active). Moreover, the Potency in [15] was 5.51 µM (active) and 5.13 µM (active). Further, in assay [4], the call was inactive.
As for `CCC(C)(C)c1ccc(O)c(C(C)(C)CC)c1`, the Potency in assay [1] is 19.3 µM (active) and 19.5 µM (active); in [2], 17.2 µM (active) and 38.9 µM (active); in assay [14], “inactive and 24.5 µM (active)”; in assay [3], 19.5 µM (active); in assay [5], 12.2 µM (active) and 17.4 µM (active); in assay [6], 12.2 µM (active) and 11 µM (active). Moreover, the Potency in assay [7] was 12.2 µM (active) and 19.5 µM (active); in assay [8], 21.6 µM (active) and 21.9 µM (active); in [18], 15.3 µM (active) and 21.9 µM (active); in assay [10], 60.4 µM (active); in assay [11] it was 60.4 µM (active) and 48.6 µM (active); in assay [15], 12.2 µM (active) and 13.8 µM (active). Further, the outcome in [16] and in assay [4] was inactive. The Potency entry in assay [17] was “inactive”.
On to `CCN(C(C)=O)c1cccc(-c2ccnc3c(C#N)cnn23)c1`, for which the Potency result in assay [1], in assay [2], in assay [14], in assay [3], in [5] and in assay [6] was “inactive” in each case. Besides, the Potency entry in assay [7], in [8], in assay [9], in [10], in [11] and in [15] was “inactive” throughout. Moreover, the Potency result in assay [12] and in [13] was “inactive” in each case. Besides, the molecule was called inactive in assay [19] and in assay [4].
Regarding `CC1(C)[C@H](C(=O)O[C@H](C#N)c2cccc(Oc3ccccc3)c2)[C@@H]1C=C(Br)Br`, the Potency entry in [1], in [2], in [3], in assay [6], in assay [7] and in [8] was “inactive” each time. The Potency entry in assay [18], in [10], in assay [11], in [15] and in [13] was “inactive” throughout.
`C=CC(C)(CCC=C(C)C)OC(=O)c1ccccc1N` (stereo not given): the Potency entry in [2], in [14], in assay [3], in assay [5], in [6] and in assay [7] was “inactive” in each case. In addition, the Potency result in assay [8], in [9], in assay [10], in [11], in [15] and in [12] was “inactive” throughout. The Potency entry in assay [13] is “inactive”. Besides, the call in assay [4] was inactive.
As for `[Cl-].[Cl-].[Hg+2]`, the Potency was 1.73 µM (active) and 2.19 µM (active) in assay [1]; 2.44 µM (active) and 1.74 µM (active) in [2]; 2.74 µM (active) and 9.77 µM (active) in assay [14]; 2.18 µM (active) and 3.47 µM (active) in [3]; 773 nM (active) and 1.1 µM (active) in [6]; 1.22 µM (active) and 3.47 µM (active) in assay [7]. The Potency in assay [8] is 3.45 µM (active) and 49 µM (active); in assay [18], 48.8 µM (active); in assay [10], 48.3 µM (active) and 1.09 µM (active); in assay [15] it was 4.88 µM (active) and 4.36 µM (active).
